# Results taken from PubChem BioAssay (EPA / NIEHS).
# Several values for one entry are separate records, joined by “and”; a condition that tells them apart may be missing. Equal entries are not always repeated. Some compounds were tested as several samples or in several runs, with calls that do not always agree. Activity calls are given as the source filed them. The calls were made as follows: active = hit-call score of the fitted dose curve at least 0.9, where 1 is the maximum; inactive = score below 0.9.
# Tests used:
# [1] = BSK_BT_PBMCCytotoxicity: PBMC Cytotoxicity Assessment in the BioMAP Diversity Plus: BT Assay (AID 2284225); settings: primary human B cells with PBMC;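 also: PBMC viability measured by Alamar Blue dye reduction fluorescence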
# Procedure, shortened: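 Viability by Alamar Blue reduction (6 h, ex/em 546/580 nm) after 90 h culture of SEB/TSST-1-activated PBMC (20 ng/mL each) given compound 1 h before activation. DMSO served as baseline for curve fitting.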
# [2] = read-out: Secreted IgG (sIgG), gene 3500; experiment: BSK_BT_sIgG: BioMAP Diversity Plus: BT Assay for Secreted IgG (sIgG) Biomarker Activity (AID 2284226); settings: primary human B cells with PBMC
# Procedure, shortened: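 ELISA quantitation of secreted IgG from human B cells co-cultured with PBMC, sampled 24 h post-dosing. Values fitted relative to DMSO vehicle as baseline, positive fitting direction.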
# [3] = BSK_BT_Bcell_Proliferation: Viability Assessment in the BioMAP Diversity Plus: BT Assay for B cell Proliferation (AID 2284227); settings: primary human B cells with PBMC
# Procedure, shortened: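 SRB-based protein staining (0.1% SRB after 10% TCA fixation, 560 nm) quantifies proliferation in human B cells co-cultured with PBMC, 72 h post-dosing, with signal gain scored relative to DMSO negative control.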
# [4] = read-out: Interleukin 17A (IL17A), IL17A (gene 3605); experiment: BSK_BT_xIL17A: BioMAP Diversity Plus: BT Assay for Interleukin 17A (IL17A) Biomarker Activity (AID 2284229); settings: primary human B cells with PBMC
# Procedure, shortened: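 B cells co-cultured with PBMC were exposed to test chemicals, and secreted IL-17A was quantified 24 h after dosing by Luminex xMAP bead immunoassay. Activity was fitted in the gain direction against DMSO as baseline.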
# [5] = read-out: Tumor necrosis factor (Homo sapiens) (UniProt P01375); experiment: BSK_BT_xTNFa: BioMAP Diversity Plus: BT Assay for Tumor necrosis factor alpha (TNF-alpha) Biomarker Activity (AID 2284230); settings: primary human B cells with PBMC
# Procedure, shortened: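 Compounds were added to a B cell plus PBMC co-culture, and after 24 h secreted TNF-alpha was quantified with Luminex xMAP technology, with responses fitted upward from the DMSO control.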
# [6] = read-out: Vascular cell adhesion molecule 1 (VCAM1), VCAM1 (gene 7412); experiment: BSK_MyoF_VCAM1: BioMAP Diversity Plus: MyoF Assay for Vascular cell adhesion molecule 1 (VCAM1) Biomarker Activity (AID 2284231); settings: primary human lung fibroblasts
# Procedure, shortened: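 Primary human lung fibroblasts were dosed with test chemical for 24 h, then cell-surface VCAM-1 was measured by ELISA. Activity was fitted in the positive direction against DMSO as negative control and baseline.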
# [7] = read-out: Collagen I, COL1A1 (gene 1277); experiment: BSK_MyoF_CollagenI: BioMAP Diversity Plus: MyoF Assay for Collagen I Biomarker Activity (AID 2284238); settings: primary human lung fibroblasts
# Procedure, shortened: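 Human lung fibroblasts were exposed to test chemical for 24 h, then Collagen I was quantified by ELISA. Activity was fitted in the increasing direction against DMSO as the negative control and baseline.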
# [8] = read-out: Collagen III, COL3A1 (gene 1281); experiment: BSK_MyoF_CollagenIII: BioMAP Diversity Plus: MyoF Assay for Collagen III Biomarker Activity (AID 2284239); settings: primary human lung fibroblasts
# Procedure, shortened: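 Human lung fibroblasts were dosed with chemicals and, 24 hours later, collagen III was measured by ELISA. Activity was fitted in the positive direction against the DMSO negative-control baseline.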
# [9] = read-out: Interleukin 17F (IL17F), IL17F (gene 112744); experiment: BSK_BT_xIL17F: BioMAP Diversity Plus: BT Assay for Interleukin 17F (IL17F) Biomarker Activity (AID 2284243); settings: primary human B cells with PBMC
# Procedure, shortened: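 B cell/PBMC co-culture (human primary), 24 h compound exposure; sIL-17F by Luminex xMAP; gain-of-signal fit vs DMSO baseline.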
# [10] = read-out: Actin alpha 1 (ACTA1), ACTA1 (gene 58); experiment: BSK_MyoF_ACTA1: BioMAP Diversity Plus: MyoF Assay for Actin alpha 1 (ACTA1) Biomarker Activity (AID 2284244); settings: primary human lung fibroblasts
# Procedure, shortened: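 alpha-SMA levels read by ELISA against DMSO baseline, 24 h post-dose, in primary human lung fibroblasts. Parallel cultures stained with 0.1% SRB after 10% TCA fixation (560 nm) to flag overt cytotoxicity.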
# [11] = read-out: Interleukin 2 (IL2), IL2 (gene 3558); experiment: BSK_BT_xIL2: BioMAP Diversity Plus: BT Assay for Interleukin 2 (IL2) Biomarker Activity (AID 2284245); settings: primary human B cells with PBMC
# Procedure, shortened: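 Secreted IL-2 was read by Luminex xMAP from B cells co-cultured with PBMC (human primary) 24 h post-dosing; activity was analysed as gain of signal relative to DMSO vehicle.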
# [12] = read-out: Basic fibroblast growth factor (bFGF), FGF2 (gene 2247); experiment: BSK_MyoF_bFGF: BioMAP Diversity Plus: MyoF Assay for Basic fibroblast growth factor (bFGF) Biomarker Activity (AID 2284246); settings: primary human lung fibroblasts
# Procedure, shortened: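 bFGF was measured by ELISA in primary human lung fibroblasts 24 h after chemical addition. Signal was analysed as positive-direction change relative to DMSO baseline.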
# [13] = read-out: Collagen IV, COL4A1 (gene 1282); experiment: BSK_MyoF_CollagenIV: BioMAP Diversity Plus: MyoF Assay for Collagen IV Biomarker Activity (AID 2284247); settings: primary human lung fibroblasts
# Procedure, shortened: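 Collagen IV quantified by ELISA in human lung fibroblast cultures 24 h after chemical treatment, with DMSO as baseline. Parallel SRB staining (0.1% SRB after TCA fixation, 560 nm) flags overt cytotoxicity.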
# [14] = read-out: Monokine induced gamma interferon (MIG), CXCL9 (gene 4283); experiment: BSK_KF3CT_MIG: BioMAP Diversity Plus: KF3CT Assay for Monokine induced gamma interferon (MIG) Biomarker Activity (AID 2284248); settings: primary human keratinocytes with fibroblasts
# Procedure, shortened: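 Human keratinocyte plus foreskin fibroblast primary co-culture dosed with test chemical for 24 h; MIG level measured by ELISA and fitted in the positive direction against DMSO as baseline.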
# [15] = read-out: Interleukin 6 (IL6), IL6 (gene 3569); experiment: BSK_BT_xIL6: BioMAP Diversity Plus: BT Assay for Interleukin 6 (IL6) Biomarker Activity (AID 2284228); settings: primary human B cells with PBMC
# Procedure, shortened: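 Human B cell plus PBMC co-culture exposed to test chemical for 24 h; secreted IL-6 quantified by Luminex xMAP bead assay. Activity fitted in the positive direction against DMSO as negative control and baseline.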
# Tumor necrosis factor (Homo sapiens), sequence (P01375 whole entry, looked up): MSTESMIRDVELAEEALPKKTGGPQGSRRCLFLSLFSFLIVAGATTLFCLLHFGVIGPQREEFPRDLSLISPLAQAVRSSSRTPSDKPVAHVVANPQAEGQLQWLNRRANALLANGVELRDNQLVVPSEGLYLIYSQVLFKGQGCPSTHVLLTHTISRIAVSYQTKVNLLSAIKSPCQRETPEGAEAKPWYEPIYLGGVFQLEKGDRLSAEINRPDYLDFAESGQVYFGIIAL
smiles,measurement,setting,value
O=C(c1ccccc1)c1ccc(O)cc1O,outcome,[1],inactive
same,outcome,[2],inactive
same,outcome,[3],inactive
same,outcome,[4],inactive
same,outcome,[5],inactive
same,outcome,[6],inactive
same,outcome,[7],inactive
same,outcome,[8],inactive
same,outcome,[9],inactive
same,outcome,[10],inactive
same,outcome,[11],inactive
same,outcome,[12],inactive
same,outcome,[13],inactive
CCN(CC)c1ccc2c(c1)Oc1cc(N(CC)CC)ccc1C21OC(=O)c2ccccc21,AC50,[1],6.15 µM (active)
same,AC50,[2],6.43 µM (active)
same,AC50,[3],6.1 µM (active)
same,outcome,[4],inactive
same,outcome,[5],inactive
same,outcome,[6],inactive
same,outcome,[7],inactive
same,outcome,[8],inactive
same,outcome,[9],inactive
same,outcome,[10],inactive
same,outcome,[11],inactive
same,outcome,[12],inactive
same,outcome,[13],inactive
O=S(=O)(Cl)C(F)(F)C(F)(F)C(F)(F)C(F)(F)C(F)(F)C(F)(F)C(F)(F)C(F)(F)F,AC50,[1],8.8 µM (active) and 16.2 µM (active)
same,outcome,[2],inactive
same,outcome,[3],inactive
same,outcome,[4],inactive
same,AC50,[5],15.9 µM (active)
same,outcome,[5],inactive
same,outcome,[6],inactive
same,outcome,[7],inactive
same,AC50,[8],30 µM (active) and 41.1 µM (active)
same,outcome,[9],inactive
same,outcome,[10],inactive
same,outcome,[11],inactive
same,outcome,[12],inactive
same,AC50,[13],41.1 µM (active) and 30.1 µM (active)
same,outcome,[14],inactive
FC(F)(F)C(F)(F)C(F)(F)C(F)(F)C(F)(F)C(F)(F)CC[Si](Cl)(Cl)Cl,outcome,[1],inactive
same,outcome,[2],inactive
same,outcome,[3],inactive
same,outcome,[15],inactive
same,outcome,[4],inactive
same,outcome,[5],inactive
same,outcome,[6],inactive
same,outcome,[7],inactive
same,outcome,[8],inactive
same,outcome,[9],inactive
same,outcome,[10],inactive
same,outcome,[11],inactive
same,outcome,[12],inactive
same,outcome,[13],inactive
same,outcome,[14],inactive
NCC(F)(F)C(F)(F)C(F)(F)C(F)(F)C(F)(F)C(F)(F)F,outcome,[1],inactive
same,outcome,[2],inactive
same,outcome,[3],inactive
same,outcome,[4],inactive
same,outcome,[5],inactive
same,outcome,[6],inactive
same,outcome,[7],inactive
same,outcome,[8],inactive
same,outcome,[9],inactive
same,outcome,[10],inactive
same,outcome,[11],inactive
same,outcome,[12],inactive
same,outcome,[14],inactive
Brc1nc2ccccc2s1,outcome,[1],inactive
same,outcome,[2],inactive
same,outcome,[3],inactive
same,outcome,[4],inactive
same,outcome,[5],inactive
same,outcome,[6],inactive
same,outcome,[7],inactive
same,outcome,[8],inactive
same,outcome,[9],inactive
same,outcome,[10],inactive
same,AC50,[11],0.431 µM (active)
same,outcome,[12],inactive
C=C(C)C(=O)OCC(F)(F)C(F)(F)C(F)(F)C(F)F,outcome,[1],inactive
same,outcome,[2],inactive
same,outcome,[3],inactive
same,outcome,[4],inactive
same,outcome,[5],inactive
same,outcome,[6],inactive
same,outcome,[7],inactive
same,outcome,[8],inactive
same,AC50,[9],22.9 µM (active)
same,outcome,[9],inactive
same,AC50,[10],14.4 µM (active)
same,outcome,[10],inactive
same,outcome,[11],inactive
same,outcome,[12],inactive
same,outcome,[14],inactive
COC(F)(C(F)F)C(F)(F)F (stereo not given),outcome,[1],inactive
same,outcome,[2],inactive
same,outcome,[3],inactive
same,outcome,[4],inactive
same,outcome,[5],inactive
same,outcome,[6],inactive
same,outcome,[7],inactive
same,outcome,[8],inactive
same,outcome,[9],inactive
same,AC50,[10],0.556 µM (active)
same,outcome,[10],inactive
same,outcome,[11],inactive
same,outcome,[12],inactive
same,outcome,[14],inactive
OCC(O)CC(F)(F)C(F)(F)C(F)(F)C(F)(F)C(F)(F)C(F)(F)C(F)(F)C(F)(F)F (stereo not given),outcome,[1],inactive
same,outcome,[2],inactive
same,outcome,[3],inactive
same,outcome,[4],inactive
same,outcome,[5],inactive
same,outcome,[6],inactive
same,outcome,[7],inactive
same,outcome,[8],inactive
same,outcome,[9],inactive
same,outcome,[10],inactive
same,outcome,[11],inactive
same,outcome,[12],inactive
same,outcome,[14],inactive
Cc1cc(O)c(C(C)(C)C)cc1C(C)(C)C,AC50,[1],26.5 µM (active)
same,AC50,[2],12.9 µM (active)
same,AC50,[3],26.1 µM (active)
same,AC50,[4],20 µM (active)
same,AC50,[5],33.3 µM (active)
same,AC50,[6],3.83 µM (active)
same,AC50,[7],4.19 µM (active)
same,AC50,[8],5.41 µM (active)
same,AC50,[9],27.3 µM (active)
same,AC50,[10],3.74 µM (active)
same,AC50,[11],31.2 µM (active)
same,AC50,[12],5.37 µM (active)
CC1=CC2C3C=CC(C3)C2C1C (stereo not given),outcome,[1],inactive
same,AC50,[2],20 µM (active)
same,outcome,[3],inactive
same,outcome,[4],inactive
same,outcome,[5],inactive
same,outcome,[6],inactive
same,outcome,[7],inactive
same,outcome,[8],inactive
same,outcome,[9],inactive
same,outcome,[10],inactive
same,outcome,[11],inactive
same,outcome,[12],inactive
O=C1c2c(O)ccc(Nc3ccc(CCO)cc3)c2C(=O)c2c([N+](=O)[O-])ccc(O)c21,AC50,[1],20 µM (active)
same,AC50,[2],29.9 µM (active)
same,AC50,[3],15.5 µM (active)
same,outcome,[4],inactive
same,outcome,[5],inactive
same,AC50,[6],20 µM (active)
same,AC50,[7],28.9 µM (active)
same,AC50,[8],30.2 µM (active)
same,AC50,[9],35.3 µM (active)
same,AC50,[10],25.6 µM (active)
same,outcome,[11],inactive
same,outcome,[12],inactive
FC(F)(F)C(F)(F)C(F)(F)CC1CO1 (stereo not given),outcome,[1],inactive
same,outcome,[2],inactive
same,outcome,[3],inactive
same,outcome,[15],inactive
same,outcome,[4],inactive
same,outcome,[5],inactive
same,outcome,[6],inactive
same,outcome,[7],inactive
same,outcome,[8],inactive
same,outcome,[9],inactive
same,outcome,[10],inactive
same,outcome,[11],inactive
same,outcome,[12],inactive
same,outcome,[14],inactive
CCOC(=O)CC(=O)C(F)(F)C(F)(F)F,outcome,[1],inactive
same,outcome,[2],inactive
same,outcome,[3],inactive
same,outcome,[15],inactive
same,outcome,[4],inactive
same,outcome,[5],inactive
same,outcome,[6],inactive
same,outcome,[7],inactive
same,outcome,[8],inactive
same,outcome,[9],inactive
same,outcome,[10],inactive
same,outcome,[11],inactive
same,outcome,[12],inactive
same,outcome,[14],inactive
CCOC(C=C(C)CCC=C(C)C)OCC,outcome,[1],inactive
same,outcome,[2],inactive
same,outcome,[3],inactive
same,outcome,[4],inactive
same,outcome,[5],inactive
same,AC50,[6],27 µM (active)
same,AC50,[7],30 µM (active)
same,AC50,[8],20 µM (active)
same,outcome,[9],inactive
same,AC50,[10],7.77 µM (active)
same,outcome,[11],inactive
same,AC50,[12],30.7 µM (active)
same,outcome,[13],inactive
